{"source": "the supplement of paper PMC7724964", "experiment_in_all_cases": "phage ELISA signal ratio (GST-PRM binding over GST background); higher = stronger binding of peptide-phage to the PRM", "key": {"[1]": {"molecular_target": "EIF2S1 9-93 S1 (domain begin residue: 9, domain end residue: 93), P05198", "sequence (P05198 whole entry, the tested form may be a part)": "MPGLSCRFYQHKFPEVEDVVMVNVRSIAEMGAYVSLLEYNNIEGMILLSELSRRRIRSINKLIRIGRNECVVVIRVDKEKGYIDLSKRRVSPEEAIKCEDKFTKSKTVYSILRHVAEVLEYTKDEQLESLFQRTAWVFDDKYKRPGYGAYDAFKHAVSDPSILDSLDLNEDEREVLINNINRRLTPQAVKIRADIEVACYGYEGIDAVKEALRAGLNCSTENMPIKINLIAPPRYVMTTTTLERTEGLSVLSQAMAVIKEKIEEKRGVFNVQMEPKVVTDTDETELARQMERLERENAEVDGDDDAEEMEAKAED", "method_in_brief": "(§1)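 Each value is the phage ELISA signal on the glutathione S-transferase (GST)-domain fusion divided by the signal on GST alone. Human peptide recognition domains were expressed in 96-well plates, fused to the C-terminus of GST, and selected against an M13 phage library carrying randomized, cysteine-free, glycine-flanked hexadecapeptides on the gene-8 major coat protein. After five selection rounds, approximately 48 individual clones from rounds 4 and 5 were tested by phage ELISA, and positive clones were sequenced.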"}, "[2]": {"molecular_target": "PABPC1 96-174 RRM_1 (domain begin residue: 96, domain end residue: 174)", "method_in_brief": "as §1"}, "[3]": {"molecular_target": "T1, ESRRG 219-458 Hormone_recep (domain begin residue: 219, domain end residue: 458), P62508", "T1 chain": "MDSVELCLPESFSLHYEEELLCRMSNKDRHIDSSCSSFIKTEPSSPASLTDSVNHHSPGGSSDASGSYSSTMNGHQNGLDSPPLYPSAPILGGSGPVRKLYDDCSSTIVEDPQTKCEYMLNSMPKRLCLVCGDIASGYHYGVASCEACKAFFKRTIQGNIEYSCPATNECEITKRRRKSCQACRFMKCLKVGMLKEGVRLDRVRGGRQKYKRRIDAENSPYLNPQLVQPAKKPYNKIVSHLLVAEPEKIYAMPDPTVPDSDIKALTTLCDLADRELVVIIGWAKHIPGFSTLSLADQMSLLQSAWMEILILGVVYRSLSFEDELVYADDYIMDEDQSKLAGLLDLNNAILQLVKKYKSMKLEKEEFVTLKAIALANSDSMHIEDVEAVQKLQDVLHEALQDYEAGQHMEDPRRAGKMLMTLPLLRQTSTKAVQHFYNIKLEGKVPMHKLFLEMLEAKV", "method_in_brief": "as §1"}, "[4]": {"molecular_target": "PCMT1 1-227 PCMT (domain begin residue: 1, domain end residue: 227), P22061", "sequence (P22061 whole entry)": "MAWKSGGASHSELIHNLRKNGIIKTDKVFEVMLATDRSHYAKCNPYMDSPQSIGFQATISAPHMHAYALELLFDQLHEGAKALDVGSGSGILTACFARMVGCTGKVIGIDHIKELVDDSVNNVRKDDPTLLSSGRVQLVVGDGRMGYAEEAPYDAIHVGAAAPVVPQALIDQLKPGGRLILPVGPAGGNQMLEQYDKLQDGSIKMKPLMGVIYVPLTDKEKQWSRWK", "method_in_brief": "as §1"}, "[5]": {"molecular_target": "T2, DYNLL2 1-89 Dynein_light (domain begin residue: 1, domain end residue: 89), Q96FJ2", "T2 chain": "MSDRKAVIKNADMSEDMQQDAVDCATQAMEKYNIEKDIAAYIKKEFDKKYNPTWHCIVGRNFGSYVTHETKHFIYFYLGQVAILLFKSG", "method_in_brief": "as §1"}, "[6]": {"molecular_target": "T3, ENAH 9-116 WH1 (domain begin residue: 9, domain end residue: 116), Q8N8S7", "T3 chain": "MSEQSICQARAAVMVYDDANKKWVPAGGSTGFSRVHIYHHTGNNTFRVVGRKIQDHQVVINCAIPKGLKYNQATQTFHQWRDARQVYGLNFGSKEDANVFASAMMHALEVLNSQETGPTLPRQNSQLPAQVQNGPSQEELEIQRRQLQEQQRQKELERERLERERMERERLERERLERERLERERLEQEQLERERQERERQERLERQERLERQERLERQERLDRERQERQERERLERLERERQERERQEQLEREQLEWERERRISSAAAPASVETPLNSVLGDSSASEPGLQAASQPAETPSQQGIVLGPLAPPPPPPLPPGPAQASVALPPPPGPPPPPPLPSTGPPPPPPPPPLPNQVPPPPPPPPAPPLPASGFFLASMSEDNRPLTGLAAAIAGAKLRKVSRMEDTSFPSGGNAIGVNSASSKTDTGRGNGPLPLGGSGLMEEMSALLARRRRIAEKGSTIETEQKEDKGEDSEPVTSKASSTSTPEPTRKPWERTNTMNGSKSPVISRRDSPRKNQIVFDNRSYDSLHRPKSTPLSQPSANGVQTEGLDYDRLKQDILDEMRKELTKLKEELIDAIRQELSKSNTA", "method_in_brief": "as §1"}, "[7]": {"molecular_target": "T4, EEF1A2 240-332 GTP_EFTU_D2 (domain begin residue: 240, domain end residue: 332), Q05639", "T4 chain": "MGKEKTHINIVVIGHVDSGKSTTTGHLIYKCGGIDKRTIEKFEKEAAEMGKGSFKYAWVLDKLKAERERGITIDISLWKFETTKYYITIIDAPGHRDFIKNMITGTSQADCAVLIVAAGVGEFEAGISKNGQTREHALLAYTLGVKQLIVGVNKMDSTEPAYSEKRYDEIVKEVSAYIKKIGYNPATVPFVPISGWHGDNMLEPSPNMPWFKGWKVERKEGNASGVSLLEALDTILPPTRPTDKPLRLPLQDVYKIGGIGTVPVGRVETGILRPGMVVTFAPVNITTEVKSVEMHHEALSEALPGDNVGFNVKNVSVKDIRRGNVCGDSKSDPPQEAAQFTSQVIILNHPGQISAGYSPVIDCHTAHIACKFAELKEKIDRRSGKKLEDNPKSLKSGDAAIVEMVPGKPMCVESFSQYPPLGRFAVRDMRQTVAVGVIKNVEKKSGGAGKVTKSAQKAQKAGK", "method_in_brief": "as §1"}, "[8]": {"molecular_target": "T5, FKBP3 109-224 FKBP_C (domain begin residue: 109, domain end residue: 224), Q00688", "T5 chain": "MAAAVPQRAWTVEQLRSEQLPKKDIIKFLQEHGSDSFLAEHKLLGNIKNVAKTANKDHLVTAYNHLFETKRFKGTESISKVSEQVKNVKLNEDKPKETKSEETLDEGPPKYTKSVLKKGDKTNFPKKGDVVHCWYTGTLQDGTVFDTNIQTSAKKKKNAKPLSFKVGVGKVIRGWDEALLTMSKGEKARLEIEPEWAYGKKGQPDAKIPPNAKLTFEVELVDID", "method_in_brief": "as §1"}, "[9]": {"molecular_target": "EIF4E 2-217 IF4E (domain begin residue: 2, domain end residue: 217), P06730", "sequence (P06730 whole entry)": "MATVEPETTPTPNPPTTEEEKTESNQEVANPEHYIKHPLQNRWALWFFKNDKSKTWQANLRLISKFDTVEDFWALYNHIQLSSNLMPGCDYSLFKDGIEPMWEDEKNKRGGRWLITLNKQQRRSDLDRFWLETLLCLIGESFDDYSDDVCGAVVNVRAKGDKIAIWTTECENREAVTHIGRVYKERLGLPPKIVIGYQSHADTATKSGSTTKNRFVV", "method_in_brief": "as §1"}, "[10]": {"molecular_target": "EGFR 334-495 Recep_L_domain (domain begin residue: 334, domain end residue: 495), P00533", "method_in_brief": "as §1"}, "[11]": {"molecular_target": "T6, ESRRA 179-423 Hormone_recep (domain begin residue: 179, domain end residue: 423), P11474", "T6 chain": "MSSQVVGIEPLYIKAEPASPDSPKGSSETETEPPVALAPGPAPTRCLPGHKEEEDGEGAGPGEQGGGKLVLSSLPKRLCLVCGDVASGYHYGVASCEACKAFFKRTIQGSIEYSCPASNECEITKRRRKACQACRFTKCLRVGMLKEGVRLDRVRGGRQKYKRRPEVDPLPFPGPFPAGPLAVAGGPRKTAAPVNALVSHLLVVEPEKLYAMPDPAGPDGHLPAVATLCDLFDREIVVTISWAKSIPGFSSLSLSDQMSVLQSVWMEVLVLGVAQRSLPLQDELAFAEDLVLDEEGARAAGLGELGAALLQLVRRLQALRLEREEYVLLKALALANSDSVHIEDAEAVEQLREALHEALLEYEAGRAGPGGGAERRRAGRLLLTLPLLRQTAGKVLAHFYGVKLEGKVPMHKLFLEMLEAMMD", "method_in_brief": "as §1"}, "[12]": {"molecular_target": "T7, SPRED1 13-131 WH1 (domain begin residue: 13, domain end residue: 131), Q7Z699", "T7 chain": "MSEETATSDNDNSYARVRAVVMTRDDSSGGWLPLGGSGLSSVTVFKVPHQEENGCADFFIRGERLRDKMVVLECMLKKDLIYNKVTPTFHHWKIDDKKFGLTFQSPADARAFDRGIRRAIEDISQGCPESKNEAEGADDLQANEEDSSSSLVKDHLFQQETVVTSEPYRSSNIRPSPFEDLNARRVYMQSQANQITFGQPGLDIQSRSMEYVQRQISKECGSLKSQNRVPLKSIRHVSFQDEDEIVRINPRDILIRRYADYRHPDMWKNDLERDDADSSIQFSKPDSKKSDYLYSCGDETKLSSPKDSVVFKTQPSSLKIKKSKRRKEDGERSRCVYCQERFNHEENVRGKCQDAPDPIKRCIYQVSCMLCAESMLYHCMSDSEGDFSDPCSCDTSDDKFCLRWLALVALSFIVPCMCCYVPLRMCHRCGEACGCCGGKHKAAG", "method_in_brief": "as §1"}, "[13]": {"molecular_target": "EIF4A1 29-237 DEAD (domain begin residue: 29, domain end residue: 237), P60842", "sequence (P60842 whole entry)": "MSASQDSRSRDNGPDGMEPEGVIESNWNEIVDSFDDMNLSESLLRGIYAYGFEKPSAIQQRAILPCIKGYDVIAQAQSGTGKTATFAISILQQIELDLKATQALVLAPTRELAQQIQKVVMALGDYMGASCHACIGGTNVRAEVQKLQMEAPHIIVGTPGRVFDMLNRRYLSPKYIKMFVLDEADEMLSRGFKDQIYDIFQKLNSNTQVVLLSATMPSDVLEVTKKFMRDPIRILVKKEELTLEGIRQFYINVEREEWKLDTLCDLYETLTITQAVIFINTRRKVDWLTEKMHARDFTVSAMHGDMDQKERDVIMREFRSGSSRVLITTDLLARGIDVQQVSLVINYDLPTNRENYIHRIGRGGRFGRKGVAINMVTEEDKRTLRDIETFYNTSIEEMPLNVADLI", "method_in_brief": "as §1"}, "[14]": {"molecular_target": "T8, EEF1A1 244-333 GTP_EFTU_D2 (domain begin residue: 244, domain end residue: 333), P68104", "T8 chain": "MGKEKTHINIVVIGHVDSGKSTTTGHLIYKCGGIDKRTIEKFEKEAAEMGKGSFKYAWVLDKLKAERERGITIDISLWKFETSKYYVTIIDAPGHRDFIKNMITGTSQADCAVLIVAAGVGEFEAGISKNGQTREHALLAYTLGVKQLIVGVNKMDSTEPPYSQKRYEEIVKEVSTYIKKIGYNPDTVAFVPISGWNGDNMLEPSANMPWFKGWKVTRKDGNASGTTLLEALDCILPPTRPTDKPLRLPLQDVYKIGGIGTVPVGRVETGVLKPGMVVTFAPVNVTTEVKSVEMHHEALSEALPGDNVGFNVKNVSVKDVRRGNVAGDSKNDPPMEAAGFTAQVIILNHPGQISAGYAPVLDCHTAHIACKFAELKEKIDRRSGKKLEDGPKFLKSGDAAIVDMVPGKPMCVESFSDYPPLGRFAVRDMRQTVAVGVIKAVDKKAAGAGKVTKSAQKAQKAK", "method_in_brief": "as §1"}}, "data": [{"binder": "VWVAWSWMHSVQMEAD", "values": [{"measurement": "phage ELISA signal ratio", "setting": "[1]", "value": 12.3}, {"measurement": "phage ELISA signal ratio", "setting": "[2]", "value": 12.3}]}, {"binder": "SFPFLKMYLDPEPDDV", "values": [{"measurement": "phage ELISA signal ratio", "setting": "[3]", "value": 11.2}, {"measurement": "phage ELISA signal ratio", "setting": "[4]", "value": 11.2}]}, {"binder": "TMTPWDWPIYQGESEH", "values": [{"measurement": "phage ELISA signal ratio", "setting": "[5]", "value": 25.7}]}, {"binder": "VTDNAWPYPPVAVSQH", "values": [{"measurement": "phage ELISA signal ratio", "setting": "[6]", "value": 7.69}]}, {"binder": "HWWQDNQGYVWFQVEQ", "values": [{"measurement": "phage ELISA signal ratio", "setting": "[7]", "value": 5.34}]}, {"binder": "TQTLILDMDNMKFMTT", "values": [{"measurement": "phage ELISA signal ratio", "setting": "[5]", "value": 36.6}]}, {"binder": "KGVFLPEIEWKQGYDQ", "values": [{"measurement": "phage ELISA signal ratio", "setting": "[8]", "value": 11.9}]}, {"binder": "WTQTMNNITPWIEGIA", "values": [{"measurement": "phage ELISA signal ratio", "setting": "[5]", "value": 26.2}]}, {"binder": "WEGNQWEWPPAYMELM", "values": [{"measurement": "phage ELISA signal ratio", "setting": "[6]", "value": 7.2}]}, {"binder": "WTWDSEMGIWTLANDI", "values": [{"measurement": "phage ELISA signal ratio", "setting": "[1]", "value": 20.4}, {"measurement": "phage ELISA signal ratio", "setting": "[2]", "value": 20.4}]}, {"binder": "SVWWFGQTPYVLWEAS", "values": [{"measurement": "phage ELISA signal ratio", "setting": "[9]", "value": 7.15}]}, {"binder": "HADLQGLGVFEWQEPV", "values": [{"measurement": "phage ELISA signal ratio", "setting": "[8]", "value": 12.6}]}, {"binder": "QWDFSQMTWWPIEEWK", "values": [{"measurement": "phage ELISA signal ratio", "setting": "[10]", "value": 13.3}]}, {"binder": "EFFIPKEFYWDRVQDV", "values": [{"measurement": "phage ELISA signal ratio", "setting": "[10]", "value": 26.6}]}, {"binder": "QQTDDWHVAETGIWLA", "values": [{"measurement": "phage ELISA signal ratio", "setting": "[5]", "value": 13.9}]}, {"binder": "EHIQGHAPLLWEVLHS", "values": [{"measurement": "phage ELISA signal ratio", "setting": "[3]", "value": 10.8}, {"measurement": "phage ELISA signal ratio", "setting": "[4]", "value": 10.8}]}, {"binder": "EFNQWFADHWQQWHYE", "values": [{"measurement": "phage ELISA signal ratio", "setting": "[11]", "value": 3.76}, {"measurement": "phage ELISA signal ratio", "setting": "[12]", "value": 5.28}]}, {"binder": "SSGSSTRPMRVTRAPT", "values": [{"measurement": "phage ELISA signal ratio", "setting": "[1]", "value": 4.01}]}, {"binder": "STQTDSNWKMMPDGTV", "values": [{"measurement": "phage ELISA signal ratio", "setting": "[5]", "value": 34.5}]}, {"binder": "EMPQYMMTWYYEPDST", "values": [{"measurement": "phage ELISA signal ratio", "setting": "[13]", "value": 5.95}]}, {"binder": "ATPPQLTAHPNFMMWF", "values": [{"measurement": "phage ELISA signal ratio", "setting": "[14]", "value": 8.96}]}, {"binder": "PWSWFTYREQLETENV", "values": [{"measurement": "phage ELISA signal ratio", "setting": "[9]", "value": 20.1}]}, {"binder": "TNPPAEHMSRLHWELT", "values": [{"measurement": "phage ELISA signal ratio", "setting": "[3]", "value": 18.2}, {"measurement": "phage ELISA signal ratio", "setting": "[4]", "value": 18.2}]}, {"binder": "DIFPTYQHFMQQYSSE", "values": [{"measurement": "phage ELISA signal ratio", "setting": "[5]", "value": 30.3}]}, {"binder": "TMTDATLFEVPSYWIT", "values": [{"measurement": "phage ELISA signal ratio", "setting": "[5]", "value": 31.9}]}]}
